{
  "source": "PubChem BioAssay AID2588",
  "about": "(National Center for Advancing Translational Sciences (NCATS), 2010)",
  "note": "Several values for one entry are separate records, joined by “and”; a condition that tells them apart may be missing. Equal entries are not always repeated. Inconclusive results are not listed. Activity calls are given as the source filed them. Calls come from the whole dose curve; as a rule, active = well fitted inhibition curve with a large enough effect; inconclusive = small, poorly fitted or top-dose-only effect, or effect the other way; inactive = flat fitted curve, though single readings scatter.",
  "data": [
    {"target": "Lysosomal acid glucosylceramidase (Homo sapiens) (UniProt P04062)", "sequence (P04062 whole entry, looked up)": "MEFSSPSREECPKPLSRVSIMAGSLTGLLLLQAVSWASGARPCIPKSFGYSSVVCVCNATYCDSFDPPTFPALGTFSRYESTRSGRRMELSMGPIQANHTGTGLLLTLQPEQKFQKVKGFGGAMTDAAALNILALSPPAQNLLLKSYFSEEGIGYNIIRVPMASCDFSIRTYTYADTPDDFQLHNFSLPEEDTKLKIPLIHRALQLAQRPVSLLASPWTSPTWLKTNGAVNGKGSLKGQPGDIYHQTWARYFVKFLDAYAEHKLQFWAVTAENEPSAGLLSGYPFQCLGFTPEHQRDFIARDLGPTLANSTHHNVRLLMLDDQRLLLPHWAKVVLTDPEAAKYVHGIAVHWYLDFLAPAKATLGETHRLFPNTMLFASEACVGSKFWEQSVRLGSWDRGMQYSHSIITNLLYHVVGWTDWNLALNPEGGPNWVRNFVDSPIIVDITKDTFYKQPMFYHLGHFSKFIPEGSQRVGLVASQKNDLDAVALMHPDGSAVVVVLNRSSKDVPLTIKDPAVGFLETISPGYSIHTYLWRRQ", "assay": "qHTS Assay for Inhibitors and Activators of N370S glucocerebrosidase as a Potential Chaperone Treatment of Gaucher Disease: Activity in Non-Mutant Spleen Homogenate Using a Red Fluorescent Substrate", "conditions": "red fluorogenic substrate GCase activity; series mostly up to 50.2 µM; activity change, negative = inhibition: at the top concentration", "description": "NIH Chemical Genomics Center [NCGC]\nNIH Molecular Libraries Probe Production Centers Network [MLPCN]\nAssay Submitter (PI): Wei Zheng\nGlucocerebrosidase (GC) catalyzes the hydrolysis of beta-glucocerebroside to glucose and ceramide in lysosomes. Mutations in the glucocerebrosidase gene result in Gaucher disease, an autosomal recessive lysosomal storage disorder. Many of the mutations encountered in patients with Gaucher disease are missense alterations that may cause misfolding, decreased stability and/or mistrafficking of this lysosomal protein. […] These inhibitors include iminosugar analogs and three non-iminosugar inhibitors identified from a previous HTS of 62,000 compounds with the wild type recombinant enzyme. However, the enhancement of enzyme activity by the chaperone action of an enzyme inhibitor must be balanced against the direct inhibition of the enzyme. An enzyme activator could also function as a chaperone by binding to the enzyme and helping to correct its misfolding and mistrafficking. While activators for GC have not yet been identified, they may have better therapeutic potential than inhibitors. Therefore the discovery and development of chemical activators may provide a new strategy for the chaperone therapy.\nWe have optimized a new assay using N370S mutant GC derived from the spleen of a Gaucher patient. […] In addition, the MLPCN compound library has expanded, which increases the chance of finding new and better probes.\nThis confirmation assay tests for compound activity in spleen homogenate containing wildtype enzyme using an alternate resorufin-based substrate.\nNCGC Assay Protocol Summary:\nThis is a fluorogenic enzyme assay with resorufin-beta-D-glucopyranoside as the substrate and wildtype glucocerebrosidase from human spleen homogenate as the enzyme preparation. Upon the hydrolysis of this fluorogenic substrate, the resulting product, […] which can be detected by a standard fluorescence plate reader. Data were normalized to the controls for basal activity (without enzyme) and 100% activity (with enzyme). The AC50 values were determined from concentration-response data modeled with the standard Hill equation.\nAssay buffer: 50 mM citric acid (titrated with potassium phosphate to pH 5.0), 100 mM potassium chloride, 10 mM sodium chloride, 1 mM magnesium chloride, 0.01% Tween-20.\n1536-well assay protocol:\n(1) Add 2 ul/well of spleen homogenate (27 ug final)\n(2) Add 23 nL compounds in DMSO solution. The final titration was 0.5 nM to 58 uM.\n(3) Add 2 ul of substrate (1 mM final)\n(4) Incubate at 37C for 40 min.\n(5) Add 2 ul stop solution (1M NaOH and 1M Glycine mixture, pH 10)\n(6) Detect the assay plate in a ViewLux plate reader (PerkinElmer) with Ex=365 nm and Em=440nm.\nKeywords: Glucocerebrosidase, beta-glucosidase, Gaucher Disease, pharmacological chaperone, chaperone therapy, high throughput screening, glucocerebrosidase inhibitor, MLSMR, MLSCN, NIH Roadmap, qHTS and NCGC", "values": [
      {"smiles": "CCN(CC)c1ccc(C(=O)Nc2ccc3nc(N4CCOCC4)cc(C)c3c2)cc1", "Potency": "10 µM (active)"},
      {"smiles": "NS(=O)(=O)c1ccc(S(=O)(=O)N2CCN(c3nc(-c4cccs4)nc4ccccc34)CC2)cc1", "Potency": "2.24 µM (active)"},
      {"smiles": "Cc1ccc(C)c(N2CCN(C(=O)CCC(=O)Nc3ccc4nc(N5CCOCC5)cc(C)c4c3)CC2)c1", "Potency": "14.1 µM (active)"},
      {"smiles": "O=C(Nc1cnn(Cc2ccc(F)cc2)c1)c1cnn2c(C(F)F)cc(-c3ccccc3)nc12", "activity change, negative = inhibition": "23.4% (inactive)"},
      {"smiles": "O=S(=O)(c1cccc(C(F)(F)F)c1)N1CCN(c2nc(-c3ccccc3)nc3ccccc23)CC1", "Potency": "8.91 µM (active)"},
      {"smiles": "Cc1cc(C)cc(N(CC(=O)NC2CCC(C)CC2)S(=O)(=O)c2c(C)[nH]c(=O)[nH]c2=O)c1", "note": "(stereo not given)", "Potency": "0.398 µM (active)"},
      {"smiles": "O=S(=O)(c1ccc2ccccc2c1)N1CCN(c2nc(-c3cccs3)nc3ccccc23)CC1", "Potency": "0.251 µM (active)"},
      {"smiles": "COc1ccc(Nc2nc(-c3cccs3)nc3ccccc23)cc1", "Potency": "1.41 µM (active)"},
      {"smiles": "COc1cccc(CN(C)c2nc(-c3cccs3)nc3ccccc23)c1", "Potency": "2 µM (active)"},
      {"smiles": "O=C(Nc1nccs1)c1ccc(NS(=O)(=O)c2ccc(Cl)cc2)cc1", "activity change, negative = inhibition": "-9.24% (inactive)"},
      {"smiles": "Cc1cc(C)n2ncc(C(=O)Nc3cccc(O)c3)c2n1", "activity change, negative = inhibition": "27.8% (inactive)"},
      {"smiles": "CCOC(=O)c1ccc(S(=O)(=O)N2CCN(c3nc(-c4cccs4)nc4ccccc34)CC2)cc1", "Potency": "0.794 µM (active)"},
      {"smiles": "COc1ccccc1C(=O)COC(=O)c1ccccc1OCC(=O)Nc1ccc(SC(F)F)cc1", "activity change, negative = inhibition": "3.84% (inactive)"},
      {"smiles": "Cc1cc(N2CCN(c3ncccn3)CC2)nc2ccc(NC(=O)C3CCC(C)CC3)cc12", "note": "(stereo not given)", "Potency": "11.2 µM (active)"},
      {"smiles": "c1ccc2c(NCC3CCCO3)nc(N3CCOCC3)nc2c1", "note": "(stereo not given)", "activity change, negative = inhibition": "6.48% (inactive)"},
      {"smiles": "Cc1ccc(S(=O)(=O)N2CCN(c3nc(-c4ccc(F)cc4)nc4cc(Cl)ccc34)CC2)cc1", "activity change, negative = inhibition": "-16.6% (inactive)"},
      {"smiles": "O=S(=O)(c1ccccc1Br)N1CCN(c2nc(-c3cccs3)nc3ccccc23)CC1", "Potency": "0.562 µM (active)"},
      {"smiles": "COc1cc2c(cc1NC(=O)COC(=O)[C@@H](NC(=O)c1ccccc1)C(C)C)oc1ccccc12", "activity change, negative = inhibition": "21.1% (inactive)"},
      {"smiles": "COc1ccc(-c2nc(N3CCN(S(=O)(=O)c4ccc(F)cc4)CC3)c3ccccc3n2)cc1", "activity change, negative = inhibition": "-9.76% (inactive)"},
      {"smiles": "O=[N+]([O-])c1cccc(S(=O)(=O)N2CCN(c3nc(-c4cccs4)nc4ccccc34)CC2)c1", "Potency": "1.12 µM (active)"},
      {"smiles": "Cc1ccc(S(=O)(=O)Nc2ccc(C(=O)NCc3ccccc3)cc2)cc1", "activity change, negative = inhibition": "-9.87% (inactive)"},
      {"smiles": "O=S(=O)(c1ccc(Cl)cc1)N1CCN(c2nc(-c3cccs3)nc3ccccc23)CC1", "Potency": "1.58 µM (active) and 355 nM (active)"},
      {"smiles": "O=S(=O)(c1ccc(C(F)(F)F)cc1)N1CCN(c2nc(-c3cccs3)nc3ccccc23)CC1", "Potency": "1.26 µM (active)"},
      {"smiles": "COc1ccccc1OCC(=O)Nc1oc(-c2ccccc2)c(-c2ccccc2)c1C#N", "activity change, negative = inhibition": "10.6% (inactive)"},
      {"smiles": "N=c1c2c(-c3ccccc3)c(-c3ccccc3)n(Cc3ccco3)c2ncn1CCCn1ccnc1", "Potency": "12.6 µM (active)"},
      {"smiles": "COc1cc(OC)c2c(N)c(C#N)c(C(F)(F)C(F)(F)F)nc2c1", "activity change, negative = inhibition": "-0.154% (inactive)"},
      {"smiles": "COC(=O)c1ccccc1NC(=O)c1ccc2c(c1)C(=O)N(Cc1ccccc1)C2=O", "activity change, negative = inhibition": "8.05% (inactive)"},
      {"smiles": "CCCC1CCC(C(=O)Nc2ccc3nc(N4CCOCC4)cc(C)c3c2)CC1", "note": "(stereo not given)", "Potency": "0.447 µM (active)"},
      {"smiles": "O=c1cc(N2CCCCC2)c(-c2ccccc2)nn1Cc1c(Cl)cccc1Cl", "activity change, negative = inhibition": "7.27% (inactive)"},
      {"smiles": "O=S(=O)(c1ccc(F)cc1)N1CCN(c2nc(-c3ccc(F)cc3)nc3cc(Cl)ccc23)CC1", "activity change, negative = inhibition": "-10.4% (inactive)"},
      {"smiles": "O=S(=O)(c1cccc(Cl)c1)N1CCN(c2nc(-c3cccs3)nc3ccccc23)CC1", "Potency": "1.26 µM (active)"},
      {"smiles": "Cc1ccc(Cl)cc1NC(=O)c1ccccc1OCC(=O)Nc1ccc(Cl)cc1", "activity change, negative = inhibition": "27.3% (inactive)"},
      {"smiles": "CC(C)(C)c1ccc(S(=O)(=O)N2CCN(c3nc(-c4cccs4)nc4ccccc34)CC2)cc1", "Potency": "1.12 µM (active)"},
      {"smiles": "Cc1ccc(-c2nc(N3CCN(S(=O)(=O)c4ccc(F)cc4)CC3)c3ccc(Cl)cc3n2)cc1", "activity change, negative = inhibition": "-14.4% (inactive)"},
      {"smiles": "COc1cccc(NC(=O)CSc2nc3ccccc3c(=O)n2Cc2cccs2)c1", "activity change, negative = inhibition": "-11.8% (inactive)"},
      {"smiles": "Nc1nc(-c2ccccc2)c(N=Nc2ccc(Cl)cc2)s1", "activity change, negative = inhibition": "-17.6% (inactive)"},
      {"smiles": "CCCNC(=O)COC(=O)c1ccccc1OCC(=O)Nc1ccc(Br)cc1", "activity change, negative = inhibition": "-7.67% (inactive)"},
      {"smiles": "Cc1cc(Nc2cccc(Cl)c2)nc2ccc(NC(=O)C3CCC(C)CC3)cc12", "note": "(stereo not given)", "activity change, negative = inhibition": "-7.54% (inactive)"},
      {"smiles": "CCOc1ccccc1NC(=O)CN(c1ccc(C)cc1)S(=O)(=O)c1c(C)noc1C", "activity change, negative = inhibition": "-9.17% (inactive)"},
      {"smiles": "N#Cc1ccccc1Sc1ccccc1C(=O)OCC(=O)NC12CC3CC(CC(C3)C1)C2", "activity change, negative = inhibition": "-4.18% (inactive)"}
    ]}
  ]
}
